Reference: the supplement of paper PMC10127200
Counter-ions that a name gives are not always drawn.

How the values were obtained:
Experiment in all cases: Euclidean distance of Cell Painting phenotypic profile (signed KS, 77 features) to DMSO centroid (dimensionless distance); 5 or 10 uM (library dependent); higher = stronger phenotypic change vs DMSO (phenoactivity)
Details in all cases: 48 h
786-O = test system: 786-O
Procedure, shortened: (§1)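 Phenoactivity is computed as Euclidean distance to the median vehicle profile. The profiles, drawn from 77 Harmony features scored as signed Kolmogorov-Smirnov statistics versus same-plate vehicle wells, were corrected for plate position, correlation-weighted and replicate-averaged at the top dose. Stained cells were imaged confocally at 20X (9 fields/well) after 48 h with library compounds at 10 or 5 uM, 0.1% DMSO final, in five cancer lines and a healthy fibroblast line.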

A549 = test system: A549
Procedure, shortened: as §1

DU145 = test system: DU145
Procedure, shortened: as §1

FB = test system: FB
Procedure, shortened: as §1

HEPG2 = test system: HEPG2
Procedure, shortened: as §1

OVCAR4 = test system: OVCAR4
Procedure, shortened: as §1

CCCCC[C@H](O)/C=C/[C@H]1[C@H](O)CC(=O)[C@@H]1CCCCCCC(=O)O [Alprostadil]
Euclidean distance (786-O): 1.36
Euclidean distance (A549): 0.929
Euclidean distance (DU145): 0.936
Euclidean distance (FB): 1.16
Euclidean distance (HEPG2): 0.927
Euclidean distance (OVCAR4): 1.2

CCOC(=O)[C@H](CCc1ccccc1)N[C@@H](C)C(=O)N1[C@H](C(=O)O)C[C@@H]2CCC[C@@H]21 [Ramipril]
Euclidean distance (786-O): 1.25
Euclidean distance (A549): 0.735
Euclidean distance (DU145): 0.891
Euclidean distance (FB): 1.1
Euclidean distance (HEPG2): 1.89
Euclidean distance (OVCAR4): 1.21

CCCS(=O)(=O)Nc1ccc(F)c(C(=O)c2c[nH]c3ncc(-c4ccc(Cl)cc4)cc23)c1F [Vemurafenib (PLX4032. RG7204)]
Euclidean distance (786-O): 1.14
Euclidean distance (A549): 1.53
Euclidean distance (DU145): 1.68
Euclidean distance (FB): 1.23
Euclidean distance (HEPG2): 2.32
Euclidean distance (OVCAR4): 1.06

CC/C(=C(/CC)c1ccc(O)cc1)c1ccc(O)cc1 [Diethylstilbestrol]
Euclidean distance (786-O): 0.795
Euclidean distance (A549): 0.688
Euclidean distance (DU145): 0.96
Euclidean distance (FB): 0.826
Euclidean distance (HEPG2): 0.721
Euclidean distance (OVCAR4): 0.682

CCOC(=O)C1=C(C)NC(C)=C(C(=O)OCC)C1c1ccccc1/C=C/C(=O)OC(C)(C)C [Lacidipine]
Euclidean distance (786-O): 0.955
Euclidean distance (A549): 0.916
Euclidean distance (DU145): 1.62
Euclidean distance (FB): 1.14
Euclidean distance (HEPG2): 0.707
Euclidean distance (OVCAR4): 1.15

C[C@@H]1CN(C(=O)c2ccc(NC(=O)c3cc(O[C@H](C)c4c(Cl)ccc(F)c4Cl)c(N)nn3)cc2)C[C@H](C)N1 [Ensartinib (X-396) dihydrochloride]
Euclidean distance (786-O): 5.01
Euclidean distance (A549): 4.53
Euclidean distance (DU145): 3.15
Euclidean distance (FB): 4.29
Euclidean distance (HEPG2): 3.74
Euclidean distance (OVCAR4): 3.35

CCOC(=O)C1=C(C)NC(C)=C(C(=O)OC)C1c1cccc([N+](=O)[O-])c1 (stereo not drawn) [Nitrendipine]
Euclidean distance (786-O): 1
Euclidean distance (A549): 0.871
Euclidean distance (DU145): 0.908
Euclidean distance (FB): 1.33
Euclidean distance (HEPG2): 0.709
Euclidean distance (OVCAR4): 0.934

CN(C)CC/C=C1/c2ccccc2COc2ccc(CC(=O)O)cc21 [Olopatadine HCl]
Euclidean distance (786-O): 0.847
Euclidean distance (A549): 0.745
Euclidean distance (DU145): 0.865
Euclidean distance (FB): 1.38
Euclidean distance (HEPG2): 0.686
Euclidean distance (OVCAR4): 0.734

CC(O)Cn1cnc2c1c(=O)n(C)c(=O)n2C (stereo not drawn) [Proxyphylline]
Euclidean distance (786-O): 1.48
Euclidean distance (A549): 0.998
Euclidean distance (DU145): 0.788
Euclidean distance (FB): 0.934
Euclidean distance (HEPG2): 0.686
Euclidean distance (OVCAR4): 1.03

CN(C)c1ccc(C(=C2C=CC(=[N+](C)C)C=C2)c2ccc(N(C)C)cc2)cc1 [Crystal Violet]
Euclidean distance (786-O): 3.55
Euclidean distance (A549): 2.83
Euclidean distance (DU145): 3
Euclidean distance (FB): 2.46
Euclidean distance (HEPG2): 3.45
Euclidean distance (OVCAR4): 2.56

Cc1cc(OCc2nnc(SC3CCCC3)n2-c2cccnc2)ccc1-c1ccc(S(C)(=O)=O)cc1
Euclidean distance (786-O): 3.57
Euclidean distance (A549): 3.4
Euclidean distance (DU145): 3.15
Euclidean distance (FB): 2.69
Euclidean distance (HEPG2): 3.86
Euclidean distance (OVCAR4): 3.73

C=C1/C(=C\C=C2/CCC[C@]3(C)[C@@H]([C@H](C)/C=C/[C@H](C)C(C)C)CC[C@@H]23)C[C@@H](O)C[C@@H]1O [Doxercalciferol]
Euclidean distance (786-O): 2.73
Euclidean distance (A549): 1.49
Euclidean distance (DU145): 6.05
Euclidean distance (FB): 1.9
Euclidean distance (HEPG2): 2.03
Euclidean distance (OVCAR4): 1.73

N#Cc1cc(NC(=O)C(=O)O)c(Cl)c(NC(=O)C(=O)O)c1 [Lodoxamide Tromethamine]
Euclidean distance (786-O): 1.61
Euclidean distance (A549): 1.34
Euclidean distance (DU145): 0.792
Euclidean distance (FB): 1.06
Euclidean distance (HEPG2): 0.894
Euclidean distance (OVCAR4): 1.01

CC[C@H](CO)Nc1nc(NCc2ccccc2)c2ncn(C(C)C)c2n1 [Roscovitine (Seliciclib.CYC202)]
Euclidean distance (786-O): 2.13
Euclidean distance (A549): 2.16
Euclidean distance (DU145): 1.28
Euclidean distance (FB): 1.32
Euclidean distance (HEPG2): 1.82
Euclidean distance (OVCAR4): 1.84

O=C1c2c(O)ccc(O)c2C(=O)c2c(NCCNCCO)ccc(NCCNCCO)c21 [Mitoxantrone HCl]
Euclidean distance (786-O): 4.89
Euclidean distance (A549): 4.24
Euclidean distance (DU145): 3.24
Euclidean distance (FB): 4.31
Euclidean distance (HEPG2): 4.05
Euclidean distance (OVCAR4): 6.27

CCc1cccc(CC)c1NC(=O)N1Cc2[nH]nc(NC(=O)c3ccc(N4CCN(C)CC4)cc3)c2C1
Euclidean distance (786-O): 2.54
Euclidean distance (A549): 2.75
Euclidean distance (DU145): 2.46
Euclidean distance (FB): 3.44
Euclidean distance (HEPG2): 2.47
Euclidean distance (OVCAR4): 2.78

C[C@@H](O)[C@H]1C(=O)N2C(C(=O)[O-])=C(SC3Cn4cnc[n+]4C3)[C@H](C)[C@H]12 (stereo partly drawn) [Biapenem]
Euclidean distance (786-O): 1.35
Euclidean distance (A549): 0.934
Euclidean distance (DU145): 1.14
Euclidean distance (FB): 1.22
Euclidean distance (HEPG2): 1.02
Euclidean distance (OVCAR4): 0.838

COc1cc(OC2CCN(C)CC2)ccc1Nc1ncc2c(n1)n(C1CCCC1)c(=O)n2C
Euclidean distance (786-O): 1.53
Euclidean distance (A549): 2.28
Euclidean distance (DU145): 1.39
Euclidean distance (FB): 2.84
Euclidean distance (HEPG2): 1.78
Euclidean distance (OVCAR4): 1.83

C[C@@H](Oc1cc(-c2cnn(C3CCNCC3)c2)cnc1N)c1c(Cl)ccc(F)c1Cl
Euclidean distance (786-O): 3.69
Euclidean distance (A549): 4.3
Euclidean distance (DU145): 3.56
Euclidean distance (FB): 5.27
Euclidean distance (HEPG2): 4.27
Euclidean distance (OVCAR4): 4.15

Cc1cc(C)nc(NS(=O)(=O)c2ccc(N)cc2)n1 [Sulfamethazine Sodium Salt]
Euclidean distance (786-O): 0.877
Euclidean distance (A549): 0.792
Euclidean distance (DU145): 0.732
Euclidean distance (FB): 0.878
Euclidean distance (HEPG2): 0.494
Euclidean distance (OVCAR4): 1.38

NC(=O)C(c1ccccc1)(c1ccccc1)[C@@H]1CCN(CCc2ccc3c(c2)CCO3)C1 [Darifenacin HBr]
Euclidean distance (786-O): 1.59
Euclidean distance (A549): 0.89
Euclidean distance (DU145): 0.786
Euclidean distance (FB): 1.4
Euclidean distance (HEPG2): 1.11
Euclidean distance (OVCAR4): 1.04

N[C@@H](Cc1cc(I)c(Oc2cc(I)c(O)c(I)c2)c(I)c1)C(=O)O [L-Thyroxine]
Euclidean distance (786-O): 1.38
Euclidean distance (A549): 1.12
Euclidean distance (DU145): 1.19
Euclidean distance (FB): 0.961
Euclidean distance (HEPG2): 0.718
Euclidean distance (OVCAR4): 1.45

Cc1cnc(C(=O)NCCc2ccc(S(=O)(=O)NC(=O)NC3CCCCC3)cc2)cn1 [Glipizide]
Euclidean distance (786-O): 1.39
Euclidean distance (A549): 1.31
Euclidean distance (DU145): 0.684
Euclidean distance (FB): 1.1
Euclidean distance (HEPG2): 1.74
Euclidean distance (OVCAR4): 1.36
